From PubChem BioAssay (NCI)
This is part of a sample that, as a whole, favours compounds with a hit. Of some 83,000 tested, about 20% had one in any assay.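 For each line, cells grew in 96-well plates with the test compound present at a single concentration for 48 hours.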 Values without a mark were called inactive. The source made the active and inactive calls. The calls were made as follows: active = growth percent below 10; inactive = the rest.

Tests used:
Assay in all cases: NCI-60 one-dose screen, 48 h (100 = growth as untreated, 0 = no growth, -100 = all killed)
Conditions in all cases: 10 µM unless noted
NCI-H23 lung = tested on: NCI-H23 lung
NCI-H226 lung = tested on: NCI-H226 lung
HOP-62 NSCLC = tested on: HOP-62 NSCLC
NCI-H460 lung = tested on: NCI-H460 lung
HOP-92 NSCLC = tested on: HOP-92 NSCLC
NCI-H522 lung = tested on: NCI-H522 lung
A549/ATCC NSCLC = tested on: A549/ATCC NSCLC
786-0 renal = tested on: 786-0 renal
COLO 205 colon = tested on: COLO 205 colon
DU-145 prostate = tested on: DU-145 prostate
K-562 leukemia = tested on: K-562 leukemia
MALME-3M melanoma = tested on: MALME-3M melanoma
MDA-MB-231 breast = tested on: MDA-MB-231 breast
RXF 393 renal = tested on: RXF 393 renal
SF-268 CNS = tested on: SF-268 CNS
SF-295 CNS = tested on: SF-295 CNS
SF-539 CNS = tested on: SF-539 CNS
UACC-257 melanoma = tested on: UACC-257 melanoma
M14 melanoma = tested on: M14 melanoma

| SMILES | growth (NCI-H23 lung) | growth (NCI-H226 lung) | growth (HOP-62 NSCLC) | growth (NCI-H460 lung) | growth (HOP-92 NSCLC) | growth (NCI-H522 lung) | growth (A549/ATCC NSCLC) | growth (786-0 renal) | growth (COLO 205 colon) | growth (DU-145 prostate) | growth (K-562 leukemia) | growth (MALME-3M melanoma) | growth (MDA-MB-231 breast) | growth (RXF 393 renal) | growth (SF-268 CNS) | growth (SF-295 CNS) | growth (SF-539 CNS) | growth (UACC-257 melanoma) | growth (M14 melanoma) |
| --- | --- | --- | --- | --- | --- | --- | --- | --- | --- | --- | --- | --- | --- | --- | --- | --- | --- | --- | --- |
| COc1ccc(C(=O)/C=C/c2cc3ccccc3n3nnnc23)cc1 | 103% | 105% | 103% | 112% | 109% | 94% | 105% | 91.4% | 122% | 115% | 91.8% | 108% | 106% | 106% | 108% | 102% | 107% | 114% | 110% |
| Oc1c(Cl)cc(Cl)c(Cl)c1CNCCNCc1c(O)c(Cl)cc(Cl)c1Cl | 24.7% | 56.2% | 25% | 13% | – | 14.9% | 13.4% | – | 13.3% | 45.9% | 10.3% | 13.4% | 35.5% | 28.2% | 25% | 18.3% | -9.34% (active) | 4.63% (active) | 20.3% |
| CC(=O)c1ccc(NS(=O)(=O)c2cccc(C(=O)Nc3ccc(Br)cc3)c2)cc1 | 36.4% [25 µM] | 43% [25 µM] | 82% [25 µM] | 75.7% [25 µM] | 47.7% [25 µM] | 46.4% [25 µM] | 61.9% [25 µM] | 58.7% [25 µM] | 77.7% [25 µM] | 94.6% [25 µM] | 44.4% [25 µM] | 56.2% [25 µM] | 94.1% [25 µM] | 61.7% [25 µM] | 60.8% [25 µM] | 23.8% [25 µM] | 66.5% [25 µM] | 44.6% [25 µM] | 63.9% [25 µM] |
| CCCCCN1C=C/C(=C\C(=O)N(C)c2ccc(Oc3ccccc3)cc2)c2ccccc21 | 68.4% | 79.1% | 87.4% | 92% | 47.7% | 61.1% | 82.3% | 89.7% | 81.6% | 103% | 48.8% | 83.7% | 76.9% | 85.8% | 87.8% | 81.1% | 92.8% | 74.2% | 94.1% |
| N#CC1C(C#N)C(C(=O)c2ccc(Br)cc2)N2c3ccccc3C=CC12 (stereo unspecified) | 79.2% | 64.7% | – | 96.2% | 55.5% | 78.6% | – | – | 3.37% (active) | 91.9% | 24.4% | 67.3% | 57.6% | 74.5% | 78.5% | 89.1% | 89.3% | 98.9% | 75.3% |
| Nc1n[nH]c2cccc(C#Cc3cccc(C(=O)Nc4cccc(C(F)(F)F)c4)c3)c12 | 54% | 63.2% | 67.7% | – | 58.6% | 60.9% | 77.8% | 90.6% | 49.8% | 74.9% | 8.36% (active) | 10.4% | 53.6% | 65.9% | 56.4% | 81.6% | 39% | 73.2% | – |
| O=C1OC(Cc2ccccc2)C1c1ccccc1 (stereo unspecified) | 106% | 102% | 104% | – | 104% | 89.7% | 95.9% | 102% | 109% | 110% | 108% | 106% | 102% | 120% | 97.9% | 98.2% | 102% | 93.9% | – |
| COc1cc2nc(-c3ccc(Cl)cc3)cc(OCCCN3CCC(O)CC3)c2cc1OC | 76.1% | 3.82% (active) | 63.2% | 23.8% | 38.1% | 33.4% | 34.9% | 75.2% | 23.8% | 38.5% | 13.9% | 64% | 26.1% | 46.3% | 54.8% | -10.5% (active) | 54.3% | 8.39% (active) | -48% (active) |
| O=C1c2cccc3c(-c4ccc5c(c4)ncn5C4CCCCC4)ccc(c23)C(=O)N1CCO | 78.6% | 77% | 81.9% | 94.1% | 51.1% | 73.7% | 95.6% | 95.4% | 108% | 100% | – | 105% | 71.1% | 106% | 93.9% | 81.9% | 99% | 94.5% | 106% |
